The results in this text go back to PubChem BioAssay (NCI).

The panel holds about 83,000 compounds, 20% with a hit somewhere; the sample as a whole holds those more often.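 48-hour exposure, single concentration, 96-well plates; percent growth endpoint where 0 means no net growth. Active: below 10.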 Unmarked numbers belong to inactive results. Active and inactive are the calls of the source.

Common to all, as to assay: NCI-60 one-dose screen, 48 h (100 = growth as untreated, 0 = no growth, -100 = all killed)
Common to all, as to conditions: 10 µM unless noted

Assay [1] concerns NCI-H23 lung.
Assay [2] has as its system NCI-H226 lung.
The test system of assay [3] is NCI-H322M lung.
The subject of assay [4] is HOP-62 NSCLC.
Assay [5] has as its system NCI-H460 lung.
Assay [6] concerns HOP-92 NSCLC.
The test system of assay [7] is NCI-H522 lung.
Assay [8] has as its system A549/ATCC NSCLC.
Assay [9] relates to 786-0 renal.
Assay [10] deals with COLO 205 colon.

Turning to `COc1ccc(/C=C/c2nc(Nc3ccc(S(=O)(=O)Nc4nc(C)cc(C)n4)cc3)c3ccccc3n2)cc1`, the growth was 78.1% in assay [1]; 68.9% in assay [2]; 29% in [3]; 75.6% in assay [4]; 63% in [5]; 66.4% in [6]. In addition, the growth in [7] was 68.5%; in [8] it was 42.2%; in [9], 78.8%; in [10], 59.8%.

On to `C=C1C(=O)O[C@H]2[C@H]1CC/C(C(=O)NCCCCCNC(=O)/C1=C/CC[C@@]3(C)O[C@H]3[C@H]3OC(=O)C(=C)[C@@H]3CC1)=C\CC[C@@]1(C)O[C@@H]21`, for which the growth was 97.6% in [1]; 103% in [2]; 93.9% in [3]; 98.8% in [4]; 109% in assay [5]; 105% in [6]. For the same compound, the growth in [7] was 89.3%; in [8] it was 95.3%; in assay [9], 101%; in assay [10], 102%.

Regarding `CCN(CC)CCCC(C)Nc1cc(O)cc2cccnc12` (stereo not given), the growth in [1] is 98.8%; in assay [2] it was 112%; in [3] it was 110%; in assay [4], 104%; in assay [5], 108%; in assay [6] it was 89.4%. Moreover, the growth in assay [7] was 125%; in assay [8], 96.2%; in [9], 118%; in [10], 74.5%.

With `COc1cc(-c2cc(-c3ccc(N(C)C)cc3)nc(N3CCOCC3)c2C#N)cc(OC)c1OC`, the growth was 60% in assay [1]; 19.9% in assay [2]; 35.8% in assay [3]; -36.8% (active) in [4]; 15.2% in [5]; 4.13% (active) in [6]. The growth in [7] was 0.156% (active); in [8] it was 26.9%; in assay [9], -38.5% (active); in assay [10], 19.9%.

For `CCN1Cc2nc3sc(C)c(C)c3c(=O)n2C=C1C`, the growth is 46.8% in assay [1]; 77.8% in assay [2]; 69% in assay [3]; 32.6% in assay [4]; 115% in [5]; -14.7% (active) in assay [6]. For the same compound, the growth in [7] is 38.5%; in assay [8], 86.8%; in assay [9], 16.8%; in assay [10], 111%.

For `CC(c1ccccc1)C(C(=O)c1ccccc1)c1ccccc1` (stereo not given), the growth in [1] was 84.6%; in [2] it was 73.5%; in assay [3], 103%; in assay [4], 44.8%; in assay [5], 88.3%; in assay [6], 107%. Moreover, the growth in [7] is 68.4%; in assay [8], 80%; in [9], 83.5%; in [10] it was 112%.

`COc1ccc(-c2[nH][nH]c(=O)c2-c2nc3ccccc3s2)cc1`: the growth in assay [1] is 105%; in assay [2], 98%; in assay [3] it was 100%; in assay [4], 104%; in assay [5], 105%; in assay [6], 108%. Also, the growth was 96.3% in assay [7], 107% in [8], 100% in [9] and 112% in [10].

In the case of `Cc1ccc(-n2nc3c(c(C#N)c2=O)CC(c2ccccc2[N+](=O)[O-])C([N+](=O)[O-])=C3O)cc1` (stereo not given), the growth was 93.2% in assay [1]; 92.1% in assay [2]; 88% in [3]; 84.6% in assay [4]; 95.4% in assay [5]; 88.5% in [6]. The growth was 89.4% in assay [7], 90.1% in [8], 82.7% in [9] and 101% in assay [10].

For the compound `COc1cc(NC(C)CCCNC(=O)CCC(=O)NCCCNCCCCCCCCCCNCCCNC(=O)CCC(=O)NCCCC(C)Nc2cc(OC)cc3cccnc23)c2ncccc2c1` (stereo not given), the growth is 63.4% [8 µM] in assay [1]; 58.6% [8 µM] in assay [2]; 32.1% [8 µM] in assay [3]; 101% [8 µM] in assay [4]; 81% [8 µM] in [5]; 59% [8 µM] in assay [6]. Moreover, the growth in assay [7] was 57.1% [8 µM]; in [8], 63.7% [8 µM]; in [9], 92.5% [8 µM]; in [10], 26.7% [8 µM].

Consider `COc1ccc2c(c1)C(=O)CC(c1ccccc1OC)O2` (stereo not given), for which the growth in assay [1] was 86.9%; in [2] it was 93.8%; in assay [3] it was 104%; in assay [4], 92.6%; in [5], 100%; in [6] it was 94.3%. For the same compound, the growth in [7] was 93%; in [8], 96%; in assay [9] it was 104%; in [10], 109%.

Consider `O=C(Nc1ccccc1C(=O)N/N=C(\c1ccccc1)c1ccccn1)c1ccc(F)cc1`, for which the growth in [1] was 28.2%; in assay [2], 27.4%; in assay [3], 25.9%; in [4], 12.6%; in assay [5], 6.06% (active); in assay [6], 69.1%. For the same compound, the growth in assay [7] was 22.7%; in [8], 15.6%; in [9], -8.12% (active); in assay [10] it was 10.6%.

Turning to `C=C1C(=O)O[C@H]2[C@H]1CC/C(CNC(=O)CCc1ccc(OC)cc1)=C\CC[C@@]1(C)O[C@@H]21`, the growth in assay [1] is 85.3%; in assay [2], 89.9%; in assay [3] it was 91.4%; in [4], 83.6%; in assay [5], 90.4%; in assay [6] it was 19.8%. Further, the growth is 20.2% in [7], 81.7% in [8], 34% in assay [9] and 15.1% in assay [10].

As to `COc1ccc(NC(N)=NCCCOc2ccc(F)cc2)cc1`, the growth was 64.4% in assay [1]; 91% in assay [2]; 88.1% in assay [3]; 74.2% in assay [4]; 101% in [5]; 80.8% in [6]. For the same compound, the growth in [7] was 85.5%; in [8] it was 73.1%; in [9], 89.1%; in [10], -0.958% (active).

Take `C[C@@H](Nc1ncnc2ccc(-c3cnc(N)nc3)cc12)c1ccc(F)cc1`: the growth in [1] is 85.9%; in assay [2], 89.1%; in [3] it was 37.8%; in assay [4] it was 57.7%; in assay [5] it was 99.2%; in assay [6], 49.6%. Besides, the growth was 66.3% in assay [7], 74% in assay [8], 68.9% in assay [9] and 112% in assay [10].

In the case of `CC(=O)[C@@H]1CC[C@]2(C(N)=O)CC[C@]3(C)[C@H](CC[C@@H]4[C@@]5(C)CCCNC(C)(C)[C@@H]5CC[C@]43C)[C@@H]12`, the growth in assay [1] is 93.7%; in [2], 99.6%; in [3], 96.3%; in [4], 98.3%; in assay [5] it was 86.2%; in [6], 81.7%. Also, the growth in assay [7] is 107%; in [8], 83.3%; in assay [9], 88.9%; in assay [10], 86.6%.

As to `CC(=O)O[C@H]1Cc2c([nH]c3ccccc23)[C@@H](c2ccc(Cl)cc2)N1C(=O)CCNC(C)(C)C`, the growth is 84.5% in assay [1]; 69% in assay [2]; 65.9% in [3]; 69.1% in assay [4]; 37.5% in [5]; 14.1% in assay [6]. Moreover, the growth is 63.9% in [7], 76.3% in assay [8], 53.1% in assay [9] and 53.7% in [10].

Take `N/C(=N\C(N)=N\c1nc2ccccc2s1)c1cccc(Cl)c1`: the growth was 58.4% in assay [1]; 85.6% in [2]; 97.7% in [3]; -8.36% (active) in assay [4]; 51.7% in [5]; 108% in assay [6]. Besides, the growth is 87.5% in assay [7], 9.74% (active) in assay [8], 94.4% in [9] and 101% in assay [10].

With `Cc1nn(-c2ccccc2)c(Oc2c(Cl)cccc2Cl)c1/C=N/N=c1\sc2ccccc2n1C`, the growth was 72.5% in assay [1]; 53.3% in [2]; 82.2% in [3]; 83.6% in [4]; 17.4% in assay [5]; 60.3% in assay [6]. In addition, the growth is 65.5% in [7], 47.5% in assay [8], 50.8% in assay [9] and 40.8% in assay [10].

Turning to `NC(=O)Nc1ccc(-n2cnc3cc(-c4ccc(O)cc4)ccc32)cc1`, the growth is 103% in assay [1]; 110% in assay [2]; 101% in [3]; 104% in assay [4]; 102% in assay [5]; 149% in [6]. For the same compound, the growth was 73.3% in assay [7], 96.8% in [8], 109% in [9] and -20.8% (active) in assay [10].

On to `O=C1c2cccc3c(-c4ccc5c(c4)ncn5C4CCCCC4)ccc(c23)C(=O)N1c1nc2ccccc2s1`, for which the growth was 86.4% in assay [1]; 84.1% in assay [2]; 91.7% in [3]; 82% in assay [4]; 94.8% in assay [5]; 76% in [6]. Besides, the growth in assay [7] is 78.2%; in assay [8] it was 100%; in [9], 93%; in assay [10] it was 89.8%.

As to `O=C(Cn1c[n+](CC(=O)c2ccc([N+](=O)[O-])cc2)c2ccccc21)Nc1cccc2cccnc12`, the growth in assay [1] is 50.9%; in assay [2], 80.7%; in [3], 96%; in [4], 95.5%; in assay [5], 77.7%; in [6] it was 28%. For the same compound, the results for the growth in assay [7], in assay [8] and in [10] were 47.1%, 14.3% and 23.9%, respectively.

Regarding `CC(C)N1C(=O)/C(=C2\SC(=S)N(C(C)C)C2=O)SC1=S`, the growth in assay [1] was 94%; in assay [2], 101%; in assay [3], 94%; in [4], 95.5%; in assay [5], 101%; in assay [6] it was 72.3%. For the same compound, the growth was 90.6% in assay [7], 93.8% in [8] and 110% in assay [10].

Turning to `Cc1ccc(-c2csc(NC(=O)CSc3nc(-c4ccccc4)cc(=O)[nH]3)n2)cc1`, the growth in [1] was 92.2%; in assay [2], 103%; in assay [3], 93.4%; in assay [4], 100%; in assay [5] it was 101%; in assay [6], 82.5%. For the same compound, the growth in [7] was 80.3%; in assay [8], 91.7%; in assay [9] it was 104%; in assay [10], 109%.

On to `Brc1ccc2[nH]cc(-c3cncn3CCc3ccccc3)c2c1`, for which the growth in [1] was 37.9%; in assay [2], 53.5%; in assay [3], 74.3%; in assay [4], 63.4%; in assay [5], 66.5%; in [6] it was 23.4%. In addition, the growth is 51.1% in assay [7], 56.7% in assay [8] and 66.3% in [10].

Turning to `[O-][n+]1c(Cl)cc(Cl)c2ccccc21`, the growth in assay [1] was 102%; in assay [2], 104%; in assay [3], 115%; in assay [4], 103%; in assay [5], 108%; in assay [6], 89.4%. For the same compound, the growth in assay [7] is 104%; in assay [8], 91.9%; in [10], 107%.

As to `N#C/C(=C\c1ccccn1)c1nc2cc(Cl)ccc2s1`, the growth in [1] is 72.1%; in assay [2], 67.9%; in assay [3] it was 87.1%; in assay [4], 63.5%; in [5] it was 92%; in assay [6], 55.8%. Also, the growth in assay [7] was 63.4%; in assay [8] it was 78.1%; in assay [10], 101%.
